In the library only some 5.5% were active in any assay of this set; here they are far more common.
Six1-Eya2 inh = inhibitors of human Six1/Eya2 interaction | Q15475+O00167 | 0.56% of 360,000 active | activity change, % (no concentration beside the values) | AID 651725 | AlphaScreen GST-Six1/His-Eya2 binding, biochemical; hits give low values; in the data active means activity change below about -65%; inconclusive means mostly about -30% to -63%; further: on the % scale 0 is the no-effect control and ±100 the full control effect
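AlphaScreen luminescence read after one hour at 37 °C in darkness. Pin-transferred compounds met GST-Six1 and His-Eya2 protein (5X stock 250 nM/500 nM) plus glutathione donor and Ni-chelate acceptor beads (5X, 50 ug/mL).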
CBFb RUNX1 block = inhibitors of human CBF-beta and RUNX1 interaction; AID 1477; Potency, µM (top dose mostly 59.8 µM), inactives show at the highest dose activity, negative = inhibition, actives largely listed as inhibitors; 230,000 tested, under 10 active; AlphaScreen CBFb-His/RUNX1-biotin binding, biochemical; Q01196+Q13951; further: % of control where 0% means no effect
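His-tagged CBF-beta and biotinylated RUNX1 (30 nM each) were premixed 20 min at room temperature, exposed to compound for 15 min, then given nickel-chelate and streptavidin AlphaScreen beads (50 ng each). After 90 min, AlphaScreen signal was read.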
RORg inh = ROR gamma (mouse) transcription inhibition; AID 2551; 5.4% of 310,000 active; Potency, µM (doses to about 53.6 µM), for the others: at the highest dose activity change, negative = inhibition, usual class: inhibitors; Drosophila S2 Gal4-RORgamma UAS-luciferase reporter, 20 h; P51450; further: potency means the concentration at half of the fitted maximal effect; on the % scale 0 is the no-effect control and ±100 the full control effect; nearly all actives have a fitted effect of over 60% in size
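A Gal4/UAS one-hybrid system in insect cells: metallothionein-promoter Gal4–ROR gamma fusion plus Photinus luciferase reporter. Copper sulfate 700 uM final, 20 hr ambient incubation, luminescent detection after 10 min with reagent.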
Gal4-VP16 FLuc = inhibits Gal4-VP16 luciferase reporter, ROR gamma counter-screen | Drosophila S2 Gal4-VP16 UAS-luciferase, luminescence, 20 h | Potency, µM (doses to about 53.6 µM), without a hit: at the highest dose activity, negative = inhibition, actives largely listed as inhibitors | 3.5% of 310,000 active;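 further: Gal4-VP16 expression switched on by copper sulfate through the metallothionein promoter; potency means the concentration at half of the fitted maximal effect; on the % scale 0 is the no-effect control and ±100 the full control effect; nearly all actives have a fitted effect of over 50% in size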
CtBP-E1A blk = blocks the CtBP interaction with E1A | 0.49% of 340,000 active | AID 651724 | activity change, % (no concentration beside the values) | AlphaScreen GST-E1A/His-CtBP binding, 1536-well; hits give low values; in the data active means activity change below about -65%; inconclusive means mostly about -30% to -63%; further: on the % scale 0 is the no-effect control and ±100 the full control effect
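GST-E1A and His-tagged CtBP (125 nM each as 5X stock) were preincubated with pin-transferred compound for 2 h at 37 °C in the dark, then glutathione donor and nickel acceptor beads were added for 1 h before AlphaScreen reading.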
MBNL1 CUG block = MBNL1-poly(CUG) RNA binding inhibition. Q9NR56. TR-FRET MBNL1-His/biotin-(CUG)12 binding, 665/545 ratio. Potency, µM (highest dose often 57.5 µM), inactives show top-dose activity change, negative = inhibition, usual class: inhibitors. 0.036% of 280,000 active. AID 2675; active means well fitted inhibition curve with a large enough effect in the signal ratio, with a control signal flat, not every such curve was filed as active; inconclusive means small, poorly fitted or top-dose-only effect, or effect the other way, or a change in a side signal; inactive means no such curve, though single readings can be large or run the other way; the % refers to the signal ratio; further: potency means the concentration at half of the fitted maximal effect; on the % scale 0 is the no-effect control and ±100 the full control effect
Target sequence (Q9NR56 whole entry, looked up): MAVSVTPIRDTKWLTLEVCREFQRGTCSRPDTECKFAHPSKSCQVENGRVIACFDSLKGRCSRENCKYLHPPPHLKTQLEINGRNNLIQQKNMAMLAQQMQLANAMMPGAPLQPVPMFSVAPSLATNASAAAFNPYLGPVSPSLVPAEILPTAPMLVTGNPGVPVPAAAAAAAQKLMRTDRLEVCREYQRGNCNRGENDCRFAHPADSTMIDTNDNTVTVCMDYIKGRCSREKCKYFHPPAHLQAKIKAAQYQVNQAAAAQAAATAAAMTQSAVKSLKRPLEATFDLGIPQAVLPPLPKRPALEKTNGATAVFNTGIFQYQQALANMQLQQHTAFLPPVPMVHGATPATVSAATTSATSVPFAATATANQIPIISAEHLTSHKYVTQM
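His-tagged MBNL1 binding to biotinylated (CUG)12 RNA was measured by TR-FRET using terbium anti-His antibody (0.055 ng/ul final) and streptavidin-XL665 (5 nM final). Compounds were titrated 92 nM to 58 uM; 60 min at room temperature.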
Starred values were filed as active, the others as inactive; u = inconclusive; x = no result shown; [ ] = remark or other dose. Unless noted, the call rests on the fitted dose curve; in most records, active means well fitted curve in the direction sought with a large enough effect; inconclusive means small, poorly fitted or top-dose-only effect, or another doubt; inactive means no such curve, though single readings can be large; an effect the other way counts as inactive or inconclusive.

SMILES | Six1-Eya2 inh | CBFb RUNX1 block | RORg inh | Gal4-VP16 FLuc | CtBP-E1A blk | MBNL1 CUG block
COc1ccccc1-c1c(C)nn2c(N3CCCCCC3)cc(C)nc12 | 0 | 13% | 16µM* | 20µM* | 10 | -4%
CCOc1ccc(/C=N/NC(=O)C(OC)c2ccccc2)cc1 (centres undefined) | -19 | -9% | 25% | 6% | 5 | x
COc1ccc(-n2c(CCc3ccccc3)nnc2SCC(=O)c2ccc(Cl)cc2)cc1 | -7 | -3% | 4% | u | -5 | u
O/N=C1\CCCc2ccccc21 | -1 | 10% | 9% | -13% | 6 | 4%
C=C(C)Cn1c2ccc(NC(=O)NCc3ccccc3)cc2c(=O)n1C | 9 | x | x | x | 1 | x
N#C/C(=C(/O)COC(=O)c1ccc2c(c1)OCCO2)c1nc2ccccc2[nH]1 | -14 | -24% | u | 16% | -15 | 2%
CCc1ccc(C(=O)/C=C/c2cnn(C)c2C)s1 | -1 | 24% | 5.6µM* | 8.9µM* | 5 | 23%
CCN(CC)c1ccc(-c2n[nH]c(=S)n2-c2ccccc2C)cc1 | -11 | -26% | u | -14% | -5 | 22%
CCCOc1cccc(C(=O)NC(=S)Nc2cccc(NC(=O)c3ccccc3Cl)c2)c1 | 9 | -8% | u | u | 16 | x
CC(C)COc1ccc(C(=O)Nc2ncn[nH]2)cc1 | -21 | x | 2.8µM* | 3.5µM* | 2 | -4%
COC(=O)c1c(N)sc(C(=O)NCCc2ccccc2)c1C | -5 | x | 2.5µM* | 4.5µM* | 0 | -2%
COc1cccc(-c2cc(C(=O)N3CCN(Cc4ccc5c(c4)OCO5)CC3)on2)c1 | -15 | x | u | -4% | -5 | -2%
COC(=O)C1=NN(C(=O)c2ccc(Cl)cc2)C(O)(c2ccccc2)C1 (centres undefined) | -7 | -5% | u | u | -4 | -10%
Cc1cccc2cc(C#N)c(NCCNC(=S)NCCCN3CCOCC3)nc12 | -2 | 4% | 4µM* | -2%[0.365 µM] | 4 | -15%
Cc1c(CC(=O)NCCCC(=O)O)c(=O)oc2cc3c(cc12)CCC(C)(C)O3 | -1 | x | 5µM* | 7.1µM* | 4 | 12%
COc1cc(C[C@H]2C(=O)OC[C@@H]2Cc2ccc(OC)c(OC)c2)ccc1O | x | 7%[21.7 µM] | 6.3µM* | 1.1µM* | x | x
COc1cccc(C(=O)Nc2cccc(-c3nnc(-c4ccccc4)o3)c2)c1 | -16 | x | x | x | -24 | x
O=C(NNC(=O)c1cnccn1)c1ccc(Cl)cc1 | -11 | -2% | 8.9µM* | 16µM* | -19 | -5%
S=C(NCCc1ccc(Cl)cc1)NC1CCCC1 | -1 | 0% | 2µM* | 6.3µM* | 1 | -5%
CC(C(=O)O)N1C(=O)/C(=C/C=C/c2ccco2)SC1=S (centres undefined) | -74* | x | -9% | 0% | -7 | u
CCn1c(-c2ccccc2)c[nH]c1=S | 1 | -4% | 1.1µM* | 8.9µM* | -1 | -9%
COCc1cc(=O)[nH]c(Nc2nc(C)c3cc(OC)ccc3n2)n1 | x | -5% | -15% | -3% | x | -12%
CC(C)(C)c1ccc(CN(Cc2ccco2)Cc2nnnn2C2CCCC2)cc1 | -1 | -6% | 36% | 2.8µM* | 1 | -1%
CCNC(=S)NN(c1ccccc1)c1ccccc1 | 6 | 3% | 7.9µM* | u | 6 | 2%
CN1CC(C(=O)Nc2ccc(F)c(Cl)c2)CC1=O (centres undefined) | -3 | x | 10% | -2% | 5 | -2%
SMILES | Six1-Eya2 inh | CBFb RUNX1 block | RORg inh | Gal4-VP16 FLuc | CtBP-E1A blk | MBNL1 CUG block
CC[C@H]1OC(=O)[C@H](C)[C@@H](O[C@H]2C[C@@](C)(OC)[C@@H](O)[C@H](C)O2)[C@H](C)[C@@H](O[C@@H]2O[C@H](C)C[C@H](N(C)C)[C@H]2O)[C@](C)(O)C[C@@H](C)C(=NOCOCCOC)[C@H](C)[C@@H](O)[C@]1(C)O | 6 | x | -1% | -7% | -16 | -7%
Cc1noc(C)c1S(=O)(=O)Nc1ccc2c(c1)C(=O)N([C@@H](C)CO)C[C@H](C)[C@@H](CN(C)Cc1ccc(C(F)(F)F)cc1)OCCCC[C@H](C)O2 | 5 | x | x | x | -15 | x
CCN(CC)C(=O)c1ccccc1NC(=O)c1cccc(S(=O)(=O)N(CC)CC)c1 | 7 | -3% | 27% | -6% | 0 | -11%[11.5 µM]
COc1ccccc1/C=C/C=N/n1c(-c2ccccn2)n[nH]c1=S | -67* | x | u | 2% | x | 3%
Cc1occc1C(=O)NNC(=O)COc1ccc(Br)cc1Br | -2 | 2% | 16% | 2% | -17 | 1%
O/N=C/c1ccc2cccc(O)c2n1 | -5 | -12% | 11µM* | u | x | u
CC1(C)C(c2ccco2)=[N+]([O-])C2(CCCCC2=O)N1O (centres undefined) | 9 | 1% | -18% | -1% | 5 | -7%
Nc1nc(SCc2ccc(Cl)cc2)ns1 | -2 | -12% | -35% | 7.1µM* | 0 | -11%
CSc1nnc(C(C)(C)C)c(=O)n1/N=C/c1c(O)ccc2ccccc12 | -2 | 8% | 10µM* | u | -2 | -3%
O=C(Nc1nnc(C2=COCCO2)o1)c1cccc(Br)c1 | -25 | x | 0.35µM* | 0.5µM* | u | 0%
Cc1nc(-c2ccc(C(F)(F)F)cc2)sc1C(=O)NN | -6 | -1% | 4.5µM* | 3.5µM* | 10 | x
CC1CCC(NC(=O)c2ccc3c(c2)OCO3)CC1 (centres undefined) | 3 | x | 10µM* | u | 0 | -8%
Cc1cccc2c1-c1sc(C(=O)Nc3cccc([N+](=O)[O-])c3C)cc1CO2 | 3 | -6% | 5% | u | 0 | -11%
O=C(O)CCc1nn2c3ccccc3nc2n(-c2ccccc2)c1=O | -1 | 4% | 11µM* | -6% | 5 | 14%
CCOC(=O)/C=C/C(=O)OCC(=O)N1CCN(C(=O)c2ccco2)CC1 | 1 | x | 11µM* | u | 3 | -1%
CCc1cc(C(=O)N/N=C/c2ccc(O)cc2O)c2ccccc2n1 | -93* | x | 11µM* | u | -97* | 2%
CCCOc1ccc(CSCCNC(=S)Nc2ccccc2)cc1 | -19 | 2% | 2.8µM* | u | -6 | -10%
CC(C)CC(=O)NC(c1ccccc1)c1c(O)ccc2ccccc12 (centres undefined) | -12 | x | 26% | 22% | -7 | -1%
Fc1ccc(N=Cc2ccc[nH]2)cc1 | 13 | x | -28% | -3% | 8 | -3%
Cc1ccc(S(=O)(=O)CC(CN2CCOCC2)N2CCOCC2)cc1 (centres undefined) | 0 | -1% | -1% | 6% | 5 | -9%
CCc1ccc(NC(=S)Nc2cc(C(=O)O)ccc2N2CC3CC(C2)c2cccc(=O)n2C3)cc1 (centres undefined) | 2 | 6% | 10µM* | u | x | 2%
OC(CNCCC1C=Nc2ccccc21)Cn1c2ccc(Cl)cc2c2cc(Cl)ccc21 (centres undefined) | -5 | 4% | u | 13µM* | -12 | x
NC(=S)Cc1ccccc1Cl | -1 | 6% | 10µM* | -26% | 6 | -6%
C/C(=N\NC(=S)Nc1ccccc1C)C1Cc2ccccc2C(=O)O1 (centres undefined) | 0 | 0% | 2.8µM* | u | -19 | x
CSc1cnn(-c2ccccc2)c(=O)c1SC | -1 | 6% | -107% | -23% | 1 | u

Assay outcomes as filed in PubChem BioAssay.
